# Results with a measured potency or affinity are listed apart. The source made the active and inactive calls.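 Rule for the calls: active = cell killing whose fitted half-effect concentration is at most twice the top valid dose tested; inconclusive = flat curve with 30 to 70% killing, or a poor fit; inactive = effect in the rising direction, plus the rest.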
# Experiment: A549 cell cytotoxicity, dose response, cytotoxicity control, ATP luminescence, cherry-pick, set 2 (AID 1053124);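 note: 0% = neutral control wells and -100% = mitoxantrone 10 µM positive control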
# Conditions: A549 viability, ATP luminescence (CellTiter-Glo), 72 h; series mostly up to 26 µM; activity change, negative = cytotoxicity: at the top concentration
row,Structure (SMILES),"activity change, negative = cytotoxicity"
1,COc1ccc(S(=O)(=O)N2CCCC2CNC(=O)C(=O)NC2CCCC2)cc1 (stereo not given),-9.97% (inactive)
2,CC1=C(C(=O)N2CCN(c3cc(C)ccc3C)CC2)C2(CCCCC2)OC1=O,-8.35% (inactive)
3,O=C(C1=NN(c2ccccc2)C2C(=O)N(c3ccccc3)C(=O)C12)c1ccccc1 (stereo not given),7.8% (inactive)
4,COc1ccccc1NS(=O)(=O)c1cc(NC(=O)CCNC(C)=O)ccc1C,0.216% (inactive)
5,O=c1oc2cc(O)ccc2cc1S(=O)(=O)c1ccccc1,-15% (inactive)
6,Cc1ccc(-c2nc3ccsc3c(=O)[nH]2)cc1,-7.83% (inactive)
7,CCN1C(=O)c2cccc3c(S(=O)(=O)N(C)C)ccc1c23,-14.3% (inactive)
8,CCOc1ccc(-n2c(SCC(=O)Nc3nccs3)nnc2-c2ccoc2C)cc1,-10.2% (inactive)
9,COc1ccc(Cn2nnnc2C(CC(C)C)N2CCC(C(N)=O)CC2)cc1 (stereo not given),-7.61% (inactive)
10,CCn1c2ccccc2c(=O)c2ccccc21,-9.76% (inactive)
11,Cc1c(C(=O)NCc2cccc(C(F)(F)F)c2)sc(=O)n1Cc1ccc(C(=O)N(C)C)cc1,3.24% (inactive)
12,COc1ccc(NC(=O)C2CCC(CNS(=O)(=O)c3cccs3)CC2)cc1 (stereo not given),-6.87% (inactive)
13,COc1ccc(C2C3=C(CC(C)(C)CC3=O)N(C)C3=C2C(=O)CC(C)(C)C3)cc1,-10.4% (inactive)
14,Cc1nc2ccc(S(=O)(=O)Nc3ccc(-c4nc5cccnc5s4)cc3)cc2s1,-2.41% (inactive)
15,CCOCCCNC(=S)N1CCCN(c2nc3cc(C)c(C)cc3cc2C#N)CC1,-12.1% (inactive)
16,Cc1cc(-c2ccccc2)c2ccc(NC(=O)C(C)(C)C)nc2n1,-7.08% (inactive)
17,CCOC(=O)c1cc2c(=O)n3ccccc3nc2n(C(C)C)c1=NC(=O)c1ccco1,-10.1% (inactive)
18,Cc1cc(-c2nc3cccnc3s2)ccc1NS(=O)(=O)c1cccs1,-1.77% (inactive)
19,CCN(CC)c1ccc2cc(C#N)c(=O)oc2c1,-3.09% (inactive)
20,CCCN1CCc2c(sc(NC(=O)C3CCN(S(=O)(=O)c4cccs4)CC3)c2C(N)=O)C1,-11.7% (inactive)

row,Structure (SMILES),"activity change, negative = cytotoxicity"
1,CCCOc1ccccc1/C=C1\SC(N)=NC1=O,-8.93% (inactive)
2,O=C(O)c1[nH]c2ccccc2c1C(c1cc(Br)ccc1O)c1c(C(=O)O)[nH]c2ccccc12,2.61% (inactive)
3,O=c1oc2c(CN3CCN(CCO)CC3)c(O)ccc2cc1-c1ccccn1,6.89% (inactive)
4,Cn1cc(C(c2ccccc2OCC(=O)O)c2cn(C)c3ccccc23)c2ccccc21,-1.68% (inactive)
5,CCCOc1c(Br)cc(C2C3=C(CCCC3=O)N(C)C3=C2C(=O)CCC3)cc1OC,-2.32% (inactive)
6,COCCNC(=S)N/N=C/c1ccc(-c2ccc([N+](=O)[O-])cc2)o1,-6.8% (inactive)
7,CC(=O)c1cc2ccc(O)cc2oc1=O,2.12% (inactive)
8,CN1CCN(c2nc3ccccn3c(=O)c2/C=C(\C#N)S(=O)(=O)c2ccccc2)CC1,2.15% (inactive)
9,CCOC(=O)C(NC(=O)c1ccccc1)(OCC1(CC)COC1)C(F)(F)F (stereo not given),-3.35% (inactive)
10,CC1CCCCC1NC(=O)CN1C(=O)c2cccc(N)c2C1=O (stereo not given),-6.1% (inactive)
11,CSC1=NSC2=NC(=O)/C(=C/c3coc4ccc(O)cc4c3=O)C(=N)N12,-7.15% (inactive)
12,CCn1c(=NC(=O)CSC(C)=O)sc2cc(OC)ccc21,-8.33% (inactive)
13,O=C(CCc1c[nH]c2ccccc12)OCC(=O)c1ccccc1,-3.21% (inactive)
14,O=C(c1cccc(Cl)c1)N1CCC(=O)N(C(COCc2ccccc2)Cc2ccccc2)CC1 (stereo not given),-0.569% (inactive)
15,Nc1ccc(C#Cc2ccc3c(=O)c4ccccc4oc3c2)cc1,-9.82% (inactive)
16,Clc1cccc(CN2CCN(Cc3nc(CCc4ccccc4)no3)CC2)c1,-8.4% (inactive)
17,Cn1cnc(S(=O)(=O)Nc2ccc(OC(F)(F)F)cc2)c1,0.518% (inactive)
18,CCCN1CCN(C(=O)c2ccc(CS(=O)c3ccc(Br)cc3)o2)CC1 (stereo not given),-6.12% (inactive)
19,COCCCn1c(=N)c(C(=O)NC2CCCCC2)cc2c(=O)n3ccccc3nc21,-12% (inactive)
20,C=CCc1c(O)c(CC)cc2c(C)cc(=O)oc12,-7.59% (inactive)

# Source: PubChem BioAssay AID1053124 (Broad Institute, 2014)
